Measurements: the supplement of paper PMC6555819

Tests used:
Assay in all cases: PBM binding z-score (relative to random genomic background probes); higher = stronger binding; sequences stand for … in GC…GCGATTGACAGCGTAGAATGAAGG
[1] = system: FXR:RXRa (NR concentration 270 nM, RXRa partner concentration 90 nM)
Summary of the method: (§1)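 Ligand-free nuclear receptor dimers were bound for 1 h to custom Agilent 4×180K protein-binding microarrays. Detection used antibodies against each partner (one per run). Binding z-scores rest on regression-normalized fluorescence, with random background probes as the reference.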

[2] = system: LXRa:RXRa (NR concentration 270 nM, RXRa partner concentration 90 nM)
Summary of the method: as §1

[3] = system: LXRa homodimer (NR concentration 270 nM)
Summary of the method: as §1

[4] = system: LXRb:RXRa (NR concentration 270 nM, RXRa partner concentration 90 nM)
Summary of the method: as §1

[5] = system: LXRb homodimer (NR concentration 270 nM)
Summary of the method: as §1

[6] = system: PPARa:RXRa (NR concentration 270 nM, RXRa partner concentration 90 nM)
Summary of the method: as §1

[7] = system: PPARg:RXRa (NR concentration 180 nM, RXRa partner concentration 90 nM)
Summary of the method: as §1

[8] = system: PPARg:RXRa 270nM:90nM, anti-RXR (NR concentration 270 nM, RXRa partner concentration 90 nM)
Summary of the method: as §1

[9] = system: PPARg:RXRa 30nM:10nM, anti-RXR (NR concentration 30 nM, RXRa partner concentration 10 nM)
Summary of the method: as §1

[10] = system: PPARg:RXRa 90nM:30nM, anti-RXR (NR concentration 90 nM, RXRa partner concentration 30 nM)
Summary of the method: as §1

[11] = system: PPARg:RXRa DBDmut IVT, anti-RXR (DBD mutation: RXRa K156A/R161A, NR concentration 270 nM, RXRa partner concentration 90 nM)
Summary of the method: as §1

[12] = system: PPARg:RXRa IVT, anti-PPARg (NR concentration 270 nM, RXRa partner concentration 90 nM)
Summary of the method: as §1

[13] = system: PPARg DBDmut:RXRa IVT, anti-PPARg (DBD mutation: PPARg1 K132A/R137A, NR concentration 270 nM, RXRa partner concentration 90 nM)
Summary of the method: as §1

[14] = system: PPARg DBDmut IVT, anti-PPARg (DBD mutation: PPARg1 K132A/R137A, NR concentration 270 nM)
Summary of the method: as §1

[15] = system: PPARg homodimer (NR concentration 180 nM)
Summary of the method: as §1

[16] = system: PXR:RXRa (NR concentration 270 nM, RXRa partner concentration 90 nM)
Summary of the method: as §1

[17] = system: PXR homodimer (NR concentration 270 nM)
Summary of the method: as §1

[18] = system: RARa:RXR (NR concentration 270 nM, RXRa partner concentration 90 nM)
Summary of the method: as §1

[19] = system: RARa homodimer (NR concentration 270 nM)
Summary of the method: as §1

[20] = system: RARb:RXRa (NR concentration 270 nM, RXRa partner concentration 90 nM)
Summary of the method: as §1

Sequence | PBM binding z-score [1] | PBM binding z-score [2] | PBM binding z-score [3] | PBM binding z-score [4] | PBM binding z-score [5] | PBM binding z-score [6] | PBM binding z-score [7] | PBM binding z-score [8] | PBM binding z-score [9] | PBM binding z-score [10] | PBM binding z-score [11] | PBM binding z-score [12] | PBM binding z-score [13] | PBM binding z-score [14] | PBM binding z-score [15] | PBM binding z-score [16] | PBM binding z-score [17] | PBM binding z-score [18] | PBM binding z-score [19] | PBM binding z-score [20]
GCATATAGGTAATACAAGGAGAAAGTCCGATTGT | 0.156 | -0.0258 | -0.258 | -0.357 | -0.633 | 0.37 | 1.06 | 0.421 | 0.217 | 0.104 | 3.9 | 2.35 | 0.451 | 1 | -0.266 | -0.205 | 0.00189 | 0.277 | 0.43 | -0.406
GGAACGAGGGCAATTTGATAGCAGAGTTTGATGG | 0.502 | 0.242 | -0.405 | 0.427 | -0.315 | 1 | 1.04 | 0.751 | 0.15 | 0.401 | 3.43 | 2.2 | -0.942 | -0.307 | 0.234 | 0.484 | 0.475 | 0.401 | -0.342 | 1.64
TCGAGTACGTTAGGGGCATTCAGAATGGCGTCGA | -0.212 | -0.0926 | -0.859 | 0.0159 | -1.01 | 0.403 | 0.0548 | 0.205 | 0.448 | 0.552 | 0.475 | -0.595 | -1.29 | -1.15 | -0.704 | 1.69 | 5.78 | -0.118 | -0.866 | 0.723
CGTCCAAGGTCAAGGTAAGTGAAAGAGACTCGAA | 7.13 | 5.23 | 0.112 | 3.72 | 0.343 | 5.58 | 5.26 | 5.51 | 1.81 | 4.01 | 3.13 | 3.85 | 0.749 | 0.108 | 3.18 | 3.52 | 0.541 | 4.27 | 1.1 | 5.3
TCATATAGGTAAAAGATGAAAGTCGGTGTGGTAA | 0.736 | 1.17 | -0.031 | 1.03 | 0.134 | 2.6 | 3.49 | 4.9 | 5.17 | 5.29 | 4 | 2.54 | 1.07 | 0.573 | 0.893 | 0.672 | 0.283 | 1.08 | 1.1 | 0.338
CGTCAAAGTTCAACTAGGGTAACGTAAAGCACGC | 7.53 | 6.47 | 4.77 | 4.43 | 2.39 | 5.32 | 5.78 | 5.97 | 2.98 | 5.07 | 1.68 | 3.83 | 0.643 | 0.081 | 3.72 | 5.46 | 6.56 | 4.56 | 1.44 | 5.37
GCTGCTAGGTCAACTGATCGTCAGCTAAAGCTCG | 4.12 | 2.74 | -0.171 | 1.86 | -0.26 | 3.62 | 2.54 | 3.43 | 0.361 | 2.23 | 4.99 | 4.1 | 0.249 | -0.779 | 0.899 | 1.23 | -0.904 | 2.14 | -0.582 | 4.19
CGTACGAGGGCATGAGTTGATAGCAAATGCCGAT | 0.342 | 0.419 | -0.557 | 0.284 | -0.608 | 1.23 | 1.11 | 1.07 | 0.157 | 0.878 | 1.2 | 1.22 | -0.964 | -0.327 | 0.331 | 0.557 | 0.0171 | 0.533 | -0.662 | 2.01
ACATGTAGGTTAGCTGGGGTCATTCAGACTAGGC | 5.12 | 5.55 | 2.93 | 4.9 | 1.56 | 4.85 | 4.21 | 4.58 | 1.87 | 3.39 | 5.83 | 4.97 | 2.39 | 2.35 | 6.39 | 6.77 | 5.5 | 6.23 | 2.18 | 3.1
CAGACTGGGGCAAGGTTACCATAACGCACAGCCA | 0.535 | 1.05 | -0.312 | 1.07 | -0.19 | 2.41 | 3.76 | 4.25 | 1.96 | 3.63 | 4.18 | 4.53 | 1.14 | 0.637 | 0.947 | 0.474 | -0.134 | 0.82 | 0.141 | 1.8
CCTCGGAGGACAACAGCAGGTCAGAGCTGCCAGA | 0.202 | 0.89 | 0.459 | 0.176 | -0.75 | 0.561 | 0.1 | -0.313 | -0.784 | -0.736 | 0.0913 | -0.0313 | -0.897 | -1.32 | 0.749 | 0.458 | -0.253 | 0.722 | 0.0209 | 2.04
CCTTGTTGGTCAGGAGGTCACACACCGGATATGA | 3.65 | 3.45 | 2.55 | 3.64 | 0.947 | 4.07 | 3.37 | 3.8 | 1.66 | 2.83 | 1.61 | 3.58 | 0.862 | 0.471 | 2.86 | 4.22 | 1.27 | 4.37 | 1.82 | 3.85
GGAAGGAGGGCAAAGTTGATAGCATCTGTCGACG | 1.43 | 1.38 | 0.21 | 1.88 | 1.01 | 4.14 | 7.61 | 7.29 | 7.65 | 8.18 | 4.12 | 4.58 | 0.789 | 0.418 | 1.64 | 1.3 | 1.62 | 1.57 | 1.19 | 2.31
ATCGAAAGGTCGTGGGGTGAGTATACAGAAAGGC | 6.2 | 4.88 | 0.955 | 4.76 | 2.35 | 5.78 | 5.25 | 5.38 | 2.16 | 3.9 | 1.35 | 2.93 | 1.62 | 1.78 | 2.39 | 4.24 | 1.2 | 4.98 | 2.03 | 4.47
